TEAD-YAP block – TEAD-YAP interaction inhibition | HEK-TIYL cells, TEAD-Gal4/YAP UAS-luciferase luminescence | inhibition, % at 9.12 µM | 640,000 compounds, 1.4% hits; in the data active = inhibition above about 32%;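 note: 0% = median of test compound wells and 100% = reference inhibitor wells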
MITF inh – inhibitors of human MITF; O75030; AlphaScreen MITF homodimerization, bead proximity signal; 650,000 compounds, 0.91% hits; inhibition, % at 2.6 µM; AID 1259374; in the data active = inhibition above about 50%;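 note: 0% = vehicle wells with protein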
FBW7 activator – human FBW7 E3 ligase activation, primary screen. AID 1259310. Q969H0. normalized activity (activation), % at 26.1 µM. 650,000 compounds, 0.13% hits. AlphaScreen FBW7–phospho-cyclin E peptide binding, activator screen; in the data active = normalized activity above about 1.9%;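 note: purified mutant Fbw7 with reduced substrate affinity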
GPR151 activ – human GPR151 activation. PathHunter beta-arrestin GPR151 cells, luminescence. activation, % at 11.2 µM. 650,000 compounds, 1% hits. Q8TDV0; in the data active = activation above about 4.9%;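 note: 0% = median of compound wells and 100% = cells with positive control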
Target sequence (Q8TDV0 whole entry, looked up): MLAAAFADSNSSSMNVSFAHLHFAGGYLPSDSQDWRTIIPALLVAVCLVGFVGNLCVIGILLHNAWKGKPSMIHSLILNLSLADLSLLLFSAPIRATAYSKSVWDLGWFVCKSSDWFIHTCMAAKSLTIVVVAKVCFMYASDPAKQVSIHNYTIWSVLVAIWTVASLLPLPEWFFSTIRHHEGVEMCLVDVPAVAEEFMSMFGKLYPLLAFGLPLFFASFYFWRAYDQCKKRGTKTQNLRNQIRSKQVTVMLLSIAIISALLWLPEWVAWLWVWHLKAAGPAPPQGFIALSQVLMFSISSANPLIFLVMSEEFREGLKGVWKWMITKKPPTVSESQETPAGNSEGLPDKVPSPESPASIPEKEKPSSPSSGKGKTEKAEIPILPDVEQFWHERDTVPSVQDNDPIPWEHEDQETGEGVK
An asterisk follows results filed as active. Most compounds without a hit are left out; they make up all but 3.4% or so of the library.

SMILES	TEAD-YAP block	MITF inh	FBW7 activator	GPR151 activ
COc1cc([N+](=O)[O-])c2nccnc2c1	1	0	-1	2
CC(C)CNc1nc2ccccc2nc1NS(=O)(=O)c1ccccc1	2	3	0	0
COc1ccccc1Nc1nc(-c2cccc(NC(C)=O)c2)cs1	-67	-2	0	2
O=c1cc2oc3cc(O)c(O)cc3c(-c3ccc([N+](=O)[O-])cc3)c-2cc1O	7	97*	-2	0
Cn1c(SCC(=O)Nc2ccc3c(c2)OCO3)nnc1-c1cccs1	-2	10	0	0
C/C(=N\NC(=O)c1ccc(Cl)cc1)c1c(C)[nH]n(-c2ccccc2)c1=O	-14	4	0	-1
CCOc1cc(-c2nc3c(=O)n(C)c(=O)nc-3n(C)n2)ccc1OC(C)C	95*	21	0	-3
CC(Oc1ccc(Br)cc1Cl)C(=O)Nc1ccncc1 (configuration not stated)	48*	-3	0	4
Oc1ccc(CCNc2nc(Nc3ccc(N4CCOCC4)cc3)nc3c2ncn3Cc2ccc(C(F)(F)F)cc2)cc1	2	19	0	-3
O=C(NN=C1CCCC1)c1n[nH]c2c1CCCC2	42*	-1	0	1
CC1Cc2ccccc2N1c1ncnc(N)c1[N+](=O)[O-] (configuration not stated)	81*	19	0	-2
O=C(Nc1cc(Cl)ccc1Cl)c1cc(Cl)cc(Cl)c1O	57*	2	0	1
CCOC(=O)c1cnc2c(OC)cccc2c1NCc1ccco1	46*	-5	0	-1
O=C1CCCN1CCCNc1nc(NCCCN2CCCC2=O)c2ncn(-c3ccccc3)c2n1	-2	-8	0	-1
CCOc1ccccc1OCC(=O)N/N=C/c1cc(C)ccc1O	61*	-14	-2	0
COc1ccc(NC(=O)c2cc3c(=O)n4cccc(C)c4nc3n2C)cc1	0	-14	0	1
O=S(=O)(Nc1ccc(Cl)c2cccnc12)c1ccccc1	53*	18	0	-1
O=C(NCCOC12CC3CC(CC(C3)C1)C2)c1cc([N+](=O)[O-])ccc1Cl	33*	7	0	-1
O=C(CCCCC(=O)N/N=C/c1ccccc1O)N/N=C/c1ccccc1O	40*	7	-1	1
COc1cc(C(=O)N/N=C/c2cccc(OC(=O)N3CCOCC3)c2)cc(OC)c1OC	58*	19	0	2
COCC1CCCN1C(=O)c1cnc2sc(C)c(C)n2c1=O (configuration not stated)	-5	15	0	-1
O=Cc1ccc(OCC(=O)Nc2cccc(I)c2)cc1	-11	5	0	2
CCOC(=O)C(C)Oc1cc(OC(C)C(=O)OCC)c2c3c(c(=O)oc2c1)CCCC3 (configuration not stated)	16	6	0	-1
O=C(NCCO)c1cccc(-c2cnc3c(Nc4cccc(C(F)(F)F)c4)nccn23)c1	-5	-10	0	-1
COc1cc(SC)ccc1C(=O)N1CCN(Cc2ccc3c(c2)OCO3)CC1	32*	7	0	1
SMILES	TEAD-YAP block	MITF inh	FBW7 activator	GPR151 activ
Fc1ccc(C2Nc3ccc(Br)cc3C(c3ccccc3)O2)cc1 (configuration not stated)	0	-6	0	2
O=C(Nc1ccc(N2CCOCC2)cc1)c1csc(Br)n1	52*	19	0	-10
O=C1C(Cl)=C(NCCN2CCCCC2)C(=O)c2ccccc21	41*	9	0	-4
CCCc1[nH]n(-c2nc3ccccc3s2)c(=O)c1C(C)=Nc1cc(C(=O)OC)cc(C(=O)OC)c1	0	10	0	1
Fc1ccc(-c2cnc(N3CCC4(CC3)OCCO4)nc2)cc1	43*	9	0	-11
NS(=O)(=O)c1ccc(N2CCN(S(=O)(=O)c3cccs3)CC2)c([N+](=O)[O-])c1	34*	0	0	1
CC(=O)NCC1Cc2cc(F)cc(-c3ccc(C(C)=O)s3)c2O1 (configuration not stated)	-6	-24	0	4
NS(=O)(=O)c1ccc(-c2ccc(C3C4=C(CCCC4=O)NC4=C3C(=O)CCC4)o2)cc1	5	17	0	-2
O=C(NC1CC1)c1ccc(-c2cnn3c(N4CCC(O)CC4)ccnc23)cc1	-27	-9	0	0
CC1=C(C(=O)OCc2ccc3c(c2)OCO3)C(c2cc3c(cc2Br)OCO3)NC(=O)N1 (configuration not stated)	1	-9	0	1
COCc1ccc([C@@H]2C[C@H]3CN(C4Cc5ccccc5C4)C(=O)[C@]34CCCN24)o1	-6	6	0	4
O=C(c1cccs1)N1CCN(c2c3c(nc4ncnn24)CCC3)CC1	-3	17	0	0
CCOC(=O)C1=C(c2ccccc2)N=c2s/c(=C\c3ccc(OC)cc3OC)c(=O)n2C1c1cccs1 (configuration not stated)	-12	-3	0	0
CCOc1ccc(/C=N/n2c(C)nc3ccccc3c2=O)cc1	0	-4	0	-1
CC(C)n1cnc2c(Nc3ccccc3)nc(-c3ccc(C(N)=O)cc3)nc21	44*	-1	0	-1
CC(C)(C)c1ccc(C(=O)Nc2sccc2C(N)=O)cc1	69*	-4	0	-6
CCOc1ccc2c(-c3cc4ccccc4oc3=O)cc(=O)oc2c1	-1	1	0	2
c1ccc(-c2nc(NCc3cccnc3)c3ncn(-c4ccccc4)c3n2)cc1	17	2	0	-1
CN(Cc1ccccc1)c1ccnc2c(-c3cccc(O)c3)cnn12	90*	-9	0	1
COc1ccc2nc(N3CCN(C(=O)C4CCCN4S(C)(=O)=O)CC3)sc2c1 (configuration not stated)	1	-7	0	1
COc1ccc(S(=O)(=O)/N=C2/C=C(Nc3ccccc3OC)C(=O)c3ccccc32)cc1	-3	57*	0	-2
CCOc1ccc(CN2CCN(Cc3ccc(OC)c(OC)c3)CC2)cc1	25	47	0	2
CC(=O)Nc1ccc(NS(=O)(=O)c2ccccc2[N+](=O)[O-])cc1	11	0	0	-1
COc1ccc(CNC(=O)C2CC(c3ccccc3OC)=NO2)cc1 (configuration not stated)	48*	-1	0	-1
CC(C)n1c(N2CCOCC2)nc2c(N)ncnc21	3	3	0	-2
SMILES	TEAD-YAP block	MITF inh	FBW7 activator	GPR151 activ
CC[C@H]1CN2CCc3cc(OC)c(OC)cc3C2C[C@@H]1CC1NCCc2cc(OC)c(OC)cc21 (some centres not stated)	95*	1	0	2
COc1ccc(-c2csc(N)n2)c(F)c1	-33	0	0	0
Nc1cc(Br)c2c(c1)OCCO2	66*	18	0	-1
COCCN1C(=O)/C(=C\c2c(N3CCCCC3)nc3c(C)cccn3c2=O)SC1=S	8	-2	0	-1
Cc1ccc(C2=NN(C(=O)c3ccncc3)C(c3ccccc3F)C2)cc1 (configuration not stated)	47*	5	0	0
O=[N+]([O-])c1ccc(/C=C/c2nc3ccccc3[nH]2)cc1	74*	-2	0	-8
O=C(/C=C/c1ccc2c(c1)OCO2)Nc1ccccc1C(=O)O	47*	20	0	-7

Screens: PubChem BioAssay, The Scripps Research Institute Molecular Screening Center
